Measurements as given in PubChem BioAssay (NCATS).
Unmarked numbers belong to inactive results. Entries that show only a call come without a potency. Active and inactive are the calls of the source. The call rests on the fitted dose curve; in most records, active means well fitted inhibition curve with a large enough effect; inconclusive means small, poorly fitted or top-dose-only effect; inactive means flat fitted curve, though single readings scatter.

biological target: Luciferin 4-monooxygenase (Photinus pyralis) (UniProt P08659); assay: Primary firefly luciferase (FLuc) qHTS assay for identification of artifact compounds. (AID 1845220); conditions: purified firefly luciferase, luminescence, 5 min; series mostly up to 54.1 µM; further: nearly all actives have a fitted effect of over 60% in size
In short: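 qHTS, 15 min compound preincubation with substrate (10 uM luciferin, 10 uM ATP) at RT, then 10 nM FLuc; 5 min; luminescence; % inhibition vs no-enzyme/DMSO controls, 4-parameter Hill fit.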

Row | SMILES | Potency | outcome | activity change, negative = inhibition
1 | O=C(/C=C/c1ccc(O)cc1)OC[C@H]1O[C@@H](O/C(=C\c2ccccc2)C(=O)O)[C@H](O)[C@@H](O)[C@@H]1O | inactive |  | 
2 | COC(=O)C1=CO[C@@H](O[C@@H]2O[C@H](CO)[C@@H](O)[C@H](O)[C@H]2O)/C(=C\CO)[C@@H]1CC(=O)OCCc1ccc(O)cc1 | inactive |  | 
3 | C=CC(C)(C)C12Nc3c(ccc4c3OC(C)(C)C=C4)C1(O)CC1C(=O)N3CCCC3C(=O)N12 (stereo not given) | inactive |  | 
4 | CC(=O)O[C@@H]1[C@H](O[C@@H]2OC[C@](O)(CO)[C@H]2O)[C@@H](O[C@@H]2O[C@@H](C)[C@H](O)[C@@H](O[C@@H]3O[C@H](CO)[C@@H](O)[C@H](O)[C@H]3O)[C@H]2O)[C@H](OC(=O)[C@]23CCC(C)(C)C[C@H]2C2=CCC4[C@@]5(C)C[C@H](O)[C@H](O[C@@H]6O[C@H](C(=O)O)[C@@H](O)[C@H](O)[C@H]6O)[C@@](C)(C(=O)O)C5CC[C@@]4(C)[C@]2(C)CC3)O[C@@H]1C (stereo not given in full) |  | inactive [at 11.6 µM] | 
5 | COc1ccc(CC(NC(C)=O)C(=O)O)cc1 (stereo not given) | inactive |  | 
6 | COC1CC(O[C@H]2CC[C@@]3(C)C(=CC[C@]4(O)C3[C@H](O)[C@@H](O)[C@]3(C)[C@@H]([C@H](C)O)CC[C@@]34O)C2)OC(C)C1OC1CC(OC)C(OC2CC(OC)C(OC3OC(C)C(OC4OC(CO)C(O)C(O)C4O)C(OC)C3O)C(C)O2)C(C)O1 (stereo not given in full) |  |  | 1.06% [at 11.6 µM]
7 | C=CC(C)(O)CC/C=C(\C)C(=O)O[C@@H]1[C@@H](O)[C@H](OC(C)(C=C)CC/C=C(\C)C(=O)O)O[C@H](CO)[C@H]1OC(=O)/C(C)=C/CCC(C)(O)C=C (stereo not given in full) | inactive |  | 
8 | CC(=O)O[C@@H]1C=C2[C@H](CC[C@@]3(C)[C@@]2(O)CC[C@H]2Cc4c([nH]c5ccccc45)[C@@]23C)O[C@@H]1C(C)(C)O | inactive |  | 
9 | O=C(OC[C@H]1O[C@@H](Oc2ccccc2CO)[C@H](O)[C@@H](O)[C@@H]1O)c1ccccc1 | inactive |  | 
10 | CC1(C)CC[C@]2(C(=O)O[C@@H]3O[C@H](CO[C@@H]4O[C@H](CO)[C@@H](O)[C@H](O)[C@H]4O)[C@@H](O)[C@H](O[C@@H]4O[C@H](CO)[C@@H](O)[C@H](O)[C@H]4O)[C@H]3O)[C@H](O)C[C@]3(C)C(=CCC4[C@@]5(C)CC[C@H](O[C@@H]6OC[C@@H](O)[C@H](O)[C@H]6O)[C@@](C)(C(=O)O)C5CC[C@]43C)[C@@H]2C1 (stereo not given in full) |  | inactive [at 11.6 µM] | 
11 | C=C1CC[C@@]2(OC1)O[C@H]1CC3[C@@H]4CC=C5C[C@H](O[C@H]6OC[C@@H](O)C(O)[C@@H]6O[C@@H]6O[C@@H](C)[C@H](O)[C@@H](O[C@@H]7O[C@H](CO)[C@@H](O)[C@H](O)[C@H]7O)[C@H]6O)C[C@@H](O)[C@]5(C)C4CC[C@]3(C)[C@H]1[C@@H]2C (stereo not given in full) |  |  | -10.8% [at 11.6 µM]
12 | O=C(OC[C@H]1O[C@@H](Oc2ccccc2COC(=O)C2(O)C=CCCC2O)[C@H](O)[C@@H](O)[C@@H]1O)c1ccccc1 (stereo not given in full) | inactive |  | 
13 | CNC(C)C(=O)NC(C(=O)N1CCCC1C(=O)Nc1cccc2ncccc12)C(C)C (stereo not given) | inactive |  | 
14 | CC1(C)CC[C@]2(C(=O)O[C@@H]3O[C@H](CO[C@@H]4O[C@H](CO)[C@@H](O)[C@H](O)[C@H]4O)[C@@H](O)[C@H](O[C@@H]4O[C@H](CO)[C@@H](O)[C@H](O)[C@H]4O)[C@H]3O)CC[C@]3(C)C(=CCC4[C@@]5(C)CC[C@H](O[C@@H]6OC[C@@H](O)[C@H](O)[C@H]6O)[C@@](C)(C(=O)O)C5CC[C@]43C)[C@@H]2C1 (stereo not given in full) |  | inactive [at 11.6 µM] | 
15 | O=C(O)CC/C=C\C[C@H]1CO[C@@H](c2ccccc2Cl)O[C@H]1c1ccccc1O | inactive |  | 
